pS6 MEF inh: reduces mTORC1 signaling in Tsc2 and p53 null MEF cells | Tsc2-/- p53-/- MEF, phospho-rpS6 immunofluorescence/PI, 24 h | Potency, µM (top dose mostly 38.3 µM), without a hit: at the top dose activity change, negative = inhibition, usual class: inhibitors | actives 0.78% (n = 44,000) | AID 493208;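 also: potency is read from the fitted curve at half-maximal effect; plate controls were DMSO for no effect and rapamycin for full effect; nearly all actives have a fitted effect of over 50% in size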
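Plate MEFs (Tsc2-/-, p53-/-, empty vector) in DMEM/10% FBS; after 24 h add compound, incubate 24 h at 37 degree Celsius; fix in PFA/TX-100, block, stain phospho-rpS6 and 10 uM PI; scan at 488 nm; report % positive cells.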
p53null 39C tox: kills p53 null cells at the nonpermissive temperature; actives 0.97% (n = 55,000); Potency, µM (series often up to 46.1 µM), for the others: at the top dose activity, negative = cell killing, hits mostly cytotoxic; H1299 p53-null (neo) cells, 39C, ATPlite viability, 24 h; AID 904;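 also: potency is read from the fitted curve at half-maximal effect; 0% = DMSO only and -100% = full killing by 100 µM tamoxifen; nearly all actives have a fitted effect of over 50% in size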
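Cells seeded at 600/well, 37C overnight. Compound added (up to 46 uM), plates shifted to 39C for 24 hr. ATPlite added, luminescence read after 20 min at room temperature.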
S16 viability: toxic to S16 Pmp22-F2sN Schwann cells; S16 Pmp22-F2sN Schwann cells viability, CellTiter-Glo, 24 h; actives 0.48% (n = 43,000); Potency, µM (titrated, usually from 57.5 µM), without a hit: at the highest dose activity change, negative = cytotoxicity, most hits filed as cytotoxic; AID 1508642; also: potency is read from the fitted curve at half-maximal effect; % is scaled to controls: 0 for no effect and ±100 for the full control effect; nearly all actives have a fitted effect of over 65% in size
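Used to flag compounds lowering reporter output through toxicity, this quantitative HTS measures ATP-based CellTiter-Glo luminescence in S16 Pmp22-F2sN Schwann cells after 24 h compound exposure at 37C.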
p53null 32C tox: kills p53 null cells at the permissive temperature; AID 903; H1299-neo p53 null cells, ATP luminescence, 24 h, 32C; actives 0.62% (n = 55,000); Potency, µM (series often up to 46.1 µM), inactives show at the top dose activity change, negative = cytotoxicity, most hits filed as cytotoxic;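 also: potency is read from the fitted curve at half-maximal effect; 0% = DMSO only and -100% = full killing by 100 µM tamoxifen; nearly all actives have a fitted effect of over 55% in size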
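Overnight 37C seeding (600 cells/well) of H1299-neo preceded a 24 hr, 32C exposure to compounds up to 46 uM. ATP levels, read by luminescence after 20 min at RT, indicated surviving cells.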
PMP22 txn prim: PMP22 gene transcription modulation; AID 1508649; actives 2% (n = 43,000); S16 Pmp22-F2sN Schwann cells, FLuc/NLuc coincidence luminescence, 24 h; Potency, µM (highest dose often 57.5 µM), without a hit: top-dose activity change, negative = inhibition, hits mostly inhibitors; active = clear falling dose curves in both reporters; inconclusive = both reporters move, but less clearly or upward; inactive = either reporter flat; the % is the NLuc reporter signal; also: potency is read from the fitted curve at half-maximal effect; % is scaled to controls: 0 for no effect and ±100 for the full control effect
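Reporter cells (S16 Pmp22-F2sN, 500–1,000 per well) exposed to compounds for 24 h, 37C, 5% CO2; lysis with FLuc read after 10 min, then Stop&Glo and NLuc read after 10 min.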
GALC G270D up: enhancers of human galactocerebrosidase G270D mutant activity in cells; actives 0.1% (n = 45,000); P54803; Potency, µM (titrated, usually from 57.5 µM), usual class: activators; 145M-Twi-hGALC-G270D cells (Twitcher mouse brain line with human GALC G270D), HMU-beta-Gal fluorescence, 48 h; also: potency is read from the fitted curve at half-maximal effect; 0% is about no effect; nearly all actives have a fitted effect of over 65% in size
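Brain-derived Twitcher mouse 145M-Twi cells stably expressing human GALC-G270D or wild-type GALC, treated live, then residual GALC activity read by fluorescence of HMU-b-Gal substrate (0.1 mM final) in citrate-phosphate buffer pH 5.2 with sodium taurocholate. Signal increase indicates enhancement.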
NLuc saturating: counter-screen for PMP22 expression modulators: NanoLuc inhibition, saturating substrate; Secreted NLuc enzyme (filtered S16 cell medium), Nano-Glo luminescence; actives 4% (n = 690); shares compounds with PMP22 txn prim; Potency, µM (highest dose often 57.5 µM), without a hit: at the highest dose activity change, negative = inhibition, most hits filed as inhibitors; also: potency is read from the fitted curve at half-maximal effect; % is scaled to controls: 0 for no effect and ±100 for the full control effect
NLuc Km ctr: inhibits NanoLuc under Km conditions, PMP22 counter-screen; AID 1508639; shares compounds with PMP22 txn prim; Potency, µM (highest dose often 57.5 µM), inactives show at the highest dose activity change, negative = inhibition, usual class: inhibitors; secreted NLuc enzyme, coelenterazine luminescence, Km conditions; actives 5% (n = 690); also: potency is read from the fitted curve at half-maximal effect; % is scaled to controls: 0 for no effect and ±100 for the full control effect
FLuc ctr PMP22: counter-screen for PMP22 expression modulators: firefly luciferase inhibition; shares compounds with PMP22 txn prim; purified P. pyralis FLuc, luminescence, 10 min; Potency, µM (highest dose often 57.5 µM), without a hit: at the top dose activity, negative = inhibition, most hits filed as inhibitors; 690 tested, under 10 active; AID 1508640; also: % of control where 0% means no effect
Target sequence (P08659 whole entry, looked up): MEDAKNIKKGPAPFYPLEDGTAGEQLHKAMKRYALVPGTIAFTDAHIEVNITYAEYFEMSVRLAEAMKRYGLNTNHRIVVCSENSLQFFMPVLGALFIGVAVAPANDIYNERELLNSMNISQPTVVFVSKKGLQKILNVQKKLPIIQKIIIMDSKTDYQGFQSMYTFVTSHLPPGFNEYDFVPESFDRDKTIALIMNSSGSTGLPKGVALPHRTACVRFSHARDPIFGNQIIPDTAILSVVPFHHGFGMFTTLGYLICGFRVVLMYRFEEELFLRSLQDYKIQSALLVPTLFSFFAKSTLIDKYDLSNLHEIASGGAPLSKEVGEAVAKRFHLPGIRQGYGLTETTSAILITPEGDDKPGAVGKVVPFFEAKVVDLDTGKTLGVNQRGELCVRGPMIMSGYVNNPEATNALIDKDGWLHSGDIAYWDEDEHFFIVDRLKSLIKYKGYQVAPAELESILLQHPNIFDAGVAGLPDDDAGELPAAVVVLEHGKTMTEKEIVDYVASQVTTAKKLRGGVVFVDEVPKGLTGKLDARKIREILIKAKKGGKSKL
S16 viab conf: confirmation of cytotoxicity in S16 Pmp22-F2sN Schwann cells (luciferase reporters placed in the Pmp22 gene) | shares compounds with PMP22 txn prim | S16 Schwann cells viability, CellTiter-Glo ATP luminescence, 24 h | Potency, µM (doses to about 57.5 µM), for inactives: at the top dose activity change, negative = viability loss, most hits filed as cytotoxic | actives 7% (n = 690) | AID 1508641; also: potency is read from the fitted curve at half-maximal effect; % is scaled to controls: 0 for no effect and ±100 for the full control effect
PMP22 txn cnf: PMP22 transcription modulation, confirmatory. shares compounds with PMP22 txn prim. S16 Schwann cells Pmp22-F2sN, dual luciferase, 24 h. Potency, µM (top dose mostly 57.5 µM), inactives show top-dose activity change, negative = inhibition, actives largely listed as inhibitors. actives 22% (n = 690); active = clear falling dose curves in both reporters; inconclusive = both reporters move, but less clearly or upward; inactive = either reporter flat; the % is the FLuc reporter signal; also: potency is read from the fitted curve at half-maximal effect
PMP22 prot conf: rat PMP22 protein level modulation, confirmatory. shares compounds with PMP22 txn prim. S16 Schwann cells Pmp22-HiBiT, luminescence, 48 h. Potency, µM (titrated, usually from 27.9 µM), without a hit: at the top dose activity change, negative = inhibition, actives largely listed as inhibitors. 95 tested, under 10 active
Target sequence (P25094 whole entry, looked up): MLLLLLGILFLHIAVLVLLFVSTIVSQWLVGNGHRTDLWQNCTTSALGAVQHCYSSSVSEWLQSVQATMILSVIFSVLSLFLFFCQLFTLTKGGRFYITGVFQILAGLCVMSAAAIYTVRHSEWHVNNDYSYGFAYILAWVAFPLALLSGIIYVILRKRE
* = called active by the depositor; i = inactive; u = inconclusive; x = not tested or not shown; [ ] = dose if it differs, or a comment. Hits are enriched below; roughly 3% of the tested compounds scored in any of these assays. Unless noted, calls follow the shape of the dose curve; as a rule, active = well fitted curve in the direction sought with a large enough effect; inconclusive = small, poorly fitted or top-dose-only effect, or another doubt; inactive = no such curve, though single readings can be large; an effect the other way counts as inactive or inconclusive.

SMILES | pS6 MEF inh | p53null 39C tox | S16 viability | p53null 32C tox | PMP22 txn prim | GALC G270D up | NLuc saturating | NLuc Km ctr | FLuc ctr PMP22 | S16 viab conf | PMP22 txn cnf | others
CCn1c(=O)c2cc(C(=O)NCCCN3CCN(C)CC3)sc2c2ccccc21 | 1% | -7% | 12% | 3% | 11µM* | i | -7% | -5% | 4% | 22% | -26%
COc1ccc(/C=C\c2onc(C)c2S(=O)(=O)N2CCC(C(=O)Nc3ccc(C)c(F)c3)CC2)cc1 | 1% | 10% | -2% | 6% | u | i | x | x | x | x | x
COC(=O)/C(N=Nc1c(C)n(C)n(-c2ccccc2)c1=O)=C(\C)O | x | -18%[1.84 µM] | x | 0% | x | x | x | x | x | x | x
Cc1ccccc1OCC(=O)Nc1ccccc1C(=O)OCc1cc(=O)n2nc(C3CC3)sc2n1 | 4% | 6% | 5% | 4% | 2.5µM* | i | -8% | 4% | -1% | -3% | -20%
O=C(Nc1cccc(-c2nc3ccccc3o2)c1)C(F)(F)F | -1% | -23% | u | u | 8µM* | i | u | u | u | 21% | u
COc1cccc(NC(=O)c2oc3ccccc3c2NC(=O)c2ccc(OC(C)C)cc2)c1 | -5% | 13µM* | -14% | 16µM* | 9% | i | x | x | x | x | x
Cc1c(/C=C(\C#N)C(=O)Nc2cccc(Cl)c2)c2ccccc2n1Cc1ccccc1Cl | 22% | -2% | -13% | 3% | u | i | -7% | -3% | -5% | 6% | -14%
Cc1ccc(CNC(=O)CSc2c3c(nc4ccc(Cl)cc24)CCCC3)cc1 | -11% | -12% | 1% | 2% | 10µM* | i | -13% | u | -5% | 5% | -17%
CCc1ccccc1NC(=O)c1ccc2nc(C(C)C)oc2c1 | -9% | 11% | u | 2% | 17µM* | i | u | u | -6% | -14% | -9%
COc1ccccc1-c1cc(C(F)(F)F)nc(S(=O)(=O)CCCC(=O)Nc2ccccc2F)n1 | 16µM* | u | u | u | 8.9µM* | i | u | u | -1% | u | 6.9µM* | PMP22 prot conf=36%
CCOC(=O)c1ccccc1NC(=O)c1nn(C)c2c1COc1ccccc1-2 | -17% | 43% | 9% | 26% | 17µM* | i | -7% | 2% | -14% | -8% | 18µM*
Cc1cccc(Nc2c3c(nc4nncn24)CCC3)c1C | 2% | -19% | -2% | -4% | u | i | u | 9% | -6% | 3% | u | PMP22 prot conf=2%
COc1ccc(-c2onc(C)c2C)cc1S(=O)(=O)Nc1cc(Cl)ccc1C | 0% | -2% | -17% | 13% | u | i | u | u | -3% | -16% | u
COc1ccc(-n2c(C)nnc2SCc2nc(-c3ccc(OC)c(OC)c3)no2)cc1 | 0% | -7% | -22% | -8% | u | i | u | u | -5% | -20% | -41%
CC(=O)c1cccc(NS(=O)(=O)c2c(C(=O)N3CCCCCC3)c(C)n(C)c2C)c1 | -3% | -11% | 7% | -1% | -11% | i | x | x | x | x | x
CCN(CC)CCNC(=O)c1ccc2c(=O)n3nc(Nc4ccccc4OC)sc3nc2c1 | 0% | u | 11% | -19% | u | i | x | x | x | x | x
COc1cc(NC(=O)c2cc3c(s2)-c2ccccc2OC3)cc(OC)c1OC | -7% | u | u | u | u | i | x | x | x | x | x
Cn1c(=O)oc2cc(S(=O)(=O)N3CCCC(C(=O)N4CCN(c5ccc(Cl)cc5)CC4)C3)ccc21 (stereo not drawn) | -2% | -8% | u | -7% | 5.1µM* | i | u | 5% | 2% | -22% | 15µM* | PMP22 prot conf=u
Cc1cccc(N2CCN(C(=O)c3c(C)oc4ncnc(N5CCCCC5)c34)CC2)c1C | 0% | 20% | -7% | 18% | u | i | x | x | x | x | x
C=CCn1c(=O)c2ccccc2n2c(SC(C)C(=O)Nc3nc(-c4ccccc4)cs3)nnc12 (stereo not drawn) | x | 7% | x | 2% | x | x | x | x | x | x | x
Cc1ccc(-n2nc3c(N4CCC(C(=O)NCCc5ccccc5C)CC4)nnc(C)c3c2C)cc1 | -1% | -8% | u | -1% | 9.5µM* | i | -16% | -4% | -9% | 24µM* | u
Cc1ccc(C(=O)Nc2ccc(-c3nc4ccccc4s3)c(O)c2)c(C)c1 | -4% | 5% | 7% | -7% | -53% | i | x | x | x | x | x
CCC(C)NS(=O)(=O)c1ccc(NC(=O)c2ccc([N+](=O)[O-])cc2Cl)cc1 (stereo not drawn) | x | 10%[1.84 µM] | x | x | x | x | x | x | x | x | x

Screening data: PubChem, National Center for Advancing Translational Sciences (NCATS)
